Reference: PubChem BioAssay AID1851 (National Center for Advancing Translational Sciences (NCATS), 2009)
“And” between values parts separate entries of the source, which are not always exact repeats. Equal values may be shown once. Out of some 16,000 compounds screened, about 4,000 (25%) were called active. About 26% were inconclusive and are not listed. Not all results are given here. Values without a mark were called inactive. The call rests on the fitted dose curve; in most records, active means well fitted curve in the direction sought with a large enough effect; inconclusive means small, poorly fitted or top-dose-only effect, or effect the other way; inactive means no such curve, though single readings can be large or run the other way. Square brackets hold non-standard residues; d marks the D form. Peptide text beside a SMILES is read from it.

These compounds were tested against Cytochrome P450 2C9 (Homo sapiens) (UniProt P11712) (assay: Cytochrome panel assay with activity outcomes). Settings: recombinant CYP, pro-luciferin dealkylation, luminescence, p450-cyp2c9; series mostly up to 57.1 µM; activity, negative = inhibition: at the top concentration.
Chain of Cytochrome P450 2C9 (Homo sapiens) (P11712 whole entry, looked up): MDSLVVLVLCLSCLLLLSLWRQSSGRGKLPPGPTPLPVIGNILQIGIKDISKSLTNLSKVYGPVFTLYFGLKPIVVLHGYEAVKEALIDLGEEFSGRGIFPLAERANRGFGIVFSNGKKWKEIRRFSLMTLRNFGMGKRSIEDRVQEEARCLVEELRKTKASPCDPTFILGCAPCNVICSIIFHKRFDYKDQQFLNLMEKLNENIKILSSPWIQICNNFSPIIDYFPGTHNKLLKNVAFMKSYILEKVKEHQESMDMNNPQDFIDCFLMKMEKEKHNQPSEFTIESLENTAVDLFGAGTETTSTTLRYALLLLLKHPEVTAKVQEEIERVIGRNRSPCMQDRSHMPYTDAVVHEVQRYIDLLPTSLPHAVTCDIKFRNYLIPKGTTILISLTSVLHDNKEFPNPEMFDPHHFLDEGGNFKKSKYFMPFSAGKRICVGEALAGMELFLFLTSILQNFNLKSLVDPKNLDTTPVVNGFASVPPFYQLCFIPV
On the % scale 0 is the no-effect control and ±100 the full control effect.

Row | Structure (SMILES) | activity, negative = inhibition | AC50
1 | COCCn1c(=O)c(-c2cccc(C#N)c2)nc2cnc(N3CCNCC3)nc21 |  | 3.98 µM (active)
2 | CCn1c2ccccc2c2cc(NC(=O)C/C(C)=N/NC(=O)c3ccccc3N)ccc21 |  | 35.5 µM (active)
3 | S=C(NCc1ccco1)N1CCN(C(c2ccccc2)c2ccccc2)CC1 |  | 3.16 µM (active)
4 | O=C(N/C(=C/c1ccc(Br)cc1)c1nc2ccccc2[nH]1)c1ccco1 |  | inactive
5 | CCn1c(=O)cc(OCC(=O)Nc2cccnc2)c2ccccc21 |  | 15.8 µM (active)
6 | CS(=O)(=O)Nc1c(O)ccc2c1CCC[C@H]2C1=NCCN1 | 13.5% | 
7 | CCC(C)c1ccc(Nc2ncccc2C#N)cc1 (centres undefined) |  | 17.8 µM (active)
8 | CC(C)[C@H](N)c1nnc(SCc2ccc(Cl)cc2)o1 |  | 1.78 µM (active)
9 | CCCn1nnnc1-c1cc(Cl)cc(Cl)c1 | -1.8% | 
10 | Cc1cc(C)nc(NN2C(=O)/C(=C/c3ccccc3)SC2=S)n1 | -17% | 
11 | O=C1[C@H]2O[C@@H]2[C@@H](O)[C@H]2[C@H]1CCn1c(=O)n(Cc3cc4c(cc3Cl)OCO4)c(=O)n12 | 3.99% [at 11.4 µM] | 
12 | Cc1ccccc1CSc1nccn1-c1ccccc1 |  | 7.08 µM (active)
13 | COc1ccccc1CNc1cc(-c2cccc(C#N)c2)ncn1 | 8.28% [at 2.29 µM] | 
14 | CN(C)c1ncc2nc(-c3cccs3)c(=O)n(CCc3ccccc3)c2n1 | -18.9% | 
15 | CC1(C)CC(=O)C(C(C#Cc2ccccc2)C2=C(O)CC(C)(C)CC2=O)=C(O)C1 |  | 15.8 µM (active)
16 | O=c1cc(CSc2ccccc2)[nH]c(=S)[nH]1 | -6.77% | 
17 | O=C(Nc1ccccc1)c1ccccc1CC[N+](=O)[O-] | -19.1% | 
18 | CC[C@](N)(C(=O)O)C(C)C | 1.15% [at 11.4 µM] | 
19 | CN(C)c1ncc2nc(-c3ccc(F)cc3)c(=O)n(C[C@H]3CCCO3)c2n1 | -3.65% | 
20 | NC(N)=N/N=C(/c1ccccc1)c1ccc(O)cc1O | -9.7% [at 11.4 µM] | 
21 | O=C(NC(=S)Nc1cccc(Cl)c1N1CCCCC1)c1cccs1 |  | 3.98 µM (active)
22 | CSCC[C@H](C=O)NC(=O)[C@H](CC(C)C)NC(=O)[C@H](CC(C)C)NC(C)=O (Ac-Leu-Leu-[dM]-aldehyde) | 11.9% | 
23 | CN(C)C(=O)c1ccc(-c2cc(NCc3cccnc3)ncn2)cc1 | 17.1% [at 2.29 µM] | 

Row | Structure (SMILES) | activity, negative = inhibition | AC50
24 | O=C(O)CCCSc1ccccc1 | 14.8% [at 11.4 µM] | 
25 | CCNc1nc(Sc2ccc(C)cc2)cc(C(F)(F)F)n1 |  | 25.1 µM (active)
26 | CNc1cc(-c2ccccc2C(F)(F)F)ncn1 | 22.5% [at 2.29 µM] | 
27 | COc1ccc(OC)c(Nc2nc(-c3sc(NC(=O)c4ccccc4)nc3C)cs2)c1 |  | 3.55 µM (active)
28 | CC(=O)NCCNc1nc(-c2ccccc2Cl)nc2ccccc12 | 15.4% [at 2.29 µM] | 
29 | CN1CCN(c2nc(-c3ccccc3C(F)(F)F)nc3ccccc23)CC1 | 1.94% [at 2.29 µM] | 
30 | CCC[C@@H]1C[C@@]1(CCC)C(NC(=O)c1ccco1)c1ccc(Cl)cc1 (some centres undefined) |  | 15.8 µM (active)
31 | CC1(C)CC(=O)C(C(c2cccc(O)c2O)C2C(=O)CC(C)(C)CC2=O)C(=O)C1 | 3.72% [at 11.4 µM] | 
32 | O=C1CCCC=C1[C@@H](O)C1CCCCC1 | 14.2% [at 11.4 µM] | 
33 | C/C(=N/S(=O)(=O)c1ccc(Cl)c(Cl)c1)OCC(C)(C)C | 6.28% [at 11.4 µM] | 
34 | COc1ccc(CNC(=O)C2CC(c3ccc(OC)cc3)=NO2)cc1 (centres undefined) | 16.9% | 
35 | CO[C@@H]1COC(=O)C/C=C\[C@@H](C)[C@@H]2C=C[C@H](O)[C@@H](COC(=O)CCC[C@H]1C)O2 | -8.54% [at 11.4 µM] | 
36 | CCSc1nnc(NC(=O)CSc2nc3c(cc2C#N)CCCC3)s1 |  | 2.51 µM (active)
37 | Cc1noc(C)c1C(=O)N1CCC2(CCCN(C(=O)Nc3cccc(F)c3)C2)CC1 | 3.2% | 
38 | O=C(c1cccc(F)c1)N1CCC2(CC1)CCN(c1ncccn1)CC2 |  | 12.6 µM (active)
39 | CC(C)c1ccccc1-n1c(SCC(=O)N2CCN(c3ccccc3)CC2)nnc1-c1cccnc1 |  | 11.2 µM (active)
40 | Cc1ccc(NC(=O)C(=O)NCc2ccc(/C=C(/C#N)C(=O)NCc3cccnc3)o2)cc1 |  | 0.631 µM (active)
41 | OC[C@@H](O)[C@@H](O)[C@@H](O)[C@@H](O)c1nc2ccc(Cl)cc2[nH]1 | -5.01% [at 11.4 µM] | 
42 | O=C(Nc1ccccc1)N1CCSc2cc(Cl)ccc21 |  | 2.24 µM (active)
43 | CCOC(=O)C1=C(C)N=C2c3ccccc3C(=O)C2C1c1ccc(Cl)cc1 (centres undefined) |  | 0.562 µM (active)
44 | CC(=O)C1=NOC(CNC(=O)c2c(-c3ccccc3Cl)noc2C)C1 (centres undefined) | -24.8% | 
45 | COc1ccc(NC(=O)COc2ccc(CNCCCN3CCOCC3)cc2OC)cc1 | -29.9% | 
46 | N#CCCn1c(=O)c(-c2ccccc2)nc2cnc(OCc3ccccc3)nc21 |  | 12.6 µM (active)

Row | Structure (SMILES) | activity, negative = inhibition | AC50
47 | CC#C[C@]1(O)CC[C@H]2[C@@H]3CCC4=CC(=O)CCC4=C3[C@H](c3ccc(N(C)C)cc3)C[C@@]21C | -27.4% | 
48 | CC1(C)N=C(N)N=C(N)N1c1cccc(OCc2cccc([N+](=O)[O-])c2)c1 | -1.87% [at 11.4 µM] | 
49 | N#Cc1c(-c2ccc(Cl)cc2)nc2n(c1=O)CCCS2 |  | 12.6 µM (active)
50 | O=C(CC(=O)NN=C1CCCC1)NCCc1ccccc1 | -21.1% | 
51 | Cc1cccc(CNc2ncnc3ccc(-c4cccnc4)cc23)c1 | -11.3% [at 2.29 µM] | 
52 | CO[C@H]1COC(=O)C/C=C\[C@H](C)[C@@H](NS(=O)(=O)c2ccc(C)cc2)COC(=O)C/C=C\[C@@H]1C | -17.2% [at 11.4 µM] and -4.44% [at 11.4 µM] | 
53 | COCCn1c(=O)c(-c2ccc(Cl)cc2)nc2cnc(Nc3ccccc3)nc21 | 6.62% | 
54 | Clc1ccc2c(c1)C(c1cccs1)=NNC(c1cccnc1)=N2 |  | 11.2 µM (active)
55 | O=C(c1cnccn1)N1CCC2(CCCN(C(c3ccccc3)c3ccccc3)C2)CC1 |  | 12.6 µM (active)
56 | CC(/C=N\NC(=O)Cn1c(C)nc2ccccc21)=C\c1ccccc1 |  | 2.82 µM (active)
57 | Cc1nc(SCC(=O)Nc2c(C)n(C)n(-c3ccccc3)c2=O)nc(C)c1C | 31.5% | 
58 | CCOC(=O)CCCc1c[nH]c2ccccc12 |  | 7.94 µM (active)
59 | Cc1cccc(CNc2cc(-c3ccc(C(=O)N(C)C)cc3)ncn2)c1 | 5.16% [at 2.29 µM] | 
60 | COc1cccc2c1[C@@H]1CN(CCCCn3c(=O)[nH]c4c(sc5ncc(-c6ccccc6)nc54)c3=O)C[C@H]1CO2 | -12% | 
61 | Cc1cc(-c2n[nH]c(=S)o2)c(C)n1-c1ccccc1 |  | 12.6 µM (active)
62 | O=C(Nc1c(C(=O)N2CCOCC2)cnn1-c1ccccc1)c1ccco1 | 4.62% | 
63 | Cc1ccc(-c2ccc(/C=N/N3C(=O)C4C5C=CC(C6CC56)C4C3=O)o2)c([N+](=O)[O-])c1 (centres undefined) |  | 5.01 µM (active)
64 | COc1ccc(/C=C2/S/C(=N/N=C3\CC4CCC3(C)C4(C)C)NC2=O)cc1 (centres undefined) |  | 8.91 µM (active)
65 | Cc1ccccc1Oc1ncnc2sccc12 | 8.31% | 
66 | O=C(c1cc(C(F)(F)F)cc(C(F)(F)F)c1)N1CCC2(CC1)CN(c1ccccn1)C2 | -21.7% | 
67 | N#Cc1cccc(-c2cc(NCc3cccnc3)ncn2)c1 | -26.2% [at 2.29 µM] | 
68 | COC(=O)Cn1c(CN(Cc2ccccc2)Cc2ccccc2)nc2c1c(=O)[nH]c(=O)n2C |  | 14.1 µM (active)
69 | CC(C)C[C@H](NC(=O)[C@@H]1O[C@H]1C(=O)O)C(=O)NCCCCN=C(N)N | 21.6% | 

Row | Structure (SMILES) | activity, negative = inhibition | AC50
70 | c1cc(CNCCN2CCNCC2)ccn1 | -4.43% [at 11.4 µM] | 
71 | CN(C)C(=O)c1ccc(-c2nc(NCc3cccnc3)c3ccccc3n2)cc1 | 8.86% [at 2.29 µM] | 
72 | CCO[C@H]1O[C@@H]([C@H](COCc2ccccc2)OCc2ccccc2)[C@@H](OCc2ccccc2)[C@H]1O |  | 10 µM (active)
73 | CCOC(=O)CNc1c(-c2ccccc2)nc2ccc(Cl)cn12 |  | 2.82 µM (active)
74 | Cc1noc(C)c1C(=O)N1CCC[C@@]2(CCN(C(=O)NC(C)C)C2)C1 |  | inactive
75 | CCN(CCO)Cc1csc2cccc(Br)c12 | 22.6% | 
76 | CCOc1c(Cl)cc(C(=O)Nc2ccccc2-c2ccccc2)cc1Cl |  | 2.82 µM (active)
77 | Cn1c(=O)c(-c2ccc(F)cc2)nc2cnc(N3CCOCC3)nc21 | 6.99% | 
78 | CCC(C)(C(=O)NC1CCCC1)N(CC1CCCO1)C(=O)c1ccc2c(c1)OCO2 (centres undefined) | -11.3% | 
79 | Fc1ccc2nc(Nc3nc4c(s3)CCCC4)sc2c1 |  | 14.1 µM (active)
80 | Cc1ccc(SCCCn2cnc3ccccc3c2=O)cc1 |  | 12.6 µM (active)
81 | CCc1ccc(/C=C\C(=O)N2CCc3ccccc3C2)cc1 |  | 22.4 µM (active)
82 | Cc1ccc(S(=O)(=O)NC(=O)c2cccn2C)cc1 |  | 15.8 µM (active)
83 | CO[C@H]1COC(=O)CCC[C@H](C)[C@@H](OC)COC(=O)C/C=C\[C@@H]1C | 14.4% [at 11.4 µM] | 
84 | COc1ccc2[nH]cc(CCNc3ncnc4ccc(-c5ccc(C(=O)N(C)C)cc5)cc34)c2c1 |  | 0.251 µM (active)
85 | CC(=O)N1CCC[C@@]2(CCN(Cc3ccccc3)C2)C1 | 16.9% | 
86 | N#CCCn1c(=O)c(CCc2ccccc2)nc2cnc(Oc3cccc(Cl)c3)nc21 |  | 3.16 µM (active)
87 | CC(=O)NCCNc1ncnc2ccc(-c3cccc(NS(C)(=O)=O)c3)cc12 | -12.9% [at 2.29 µM] | 
88 | CCn1c(CNC(=O)COc2ccc(C(C)C)cc2)nnc1SCC(=O)Nc1cc(F)ccc1C | -17% | 
89 | C[C@](O)(c1ccccc1)c1nccc2ccccc12 | -17.3% [at 11.4 µM] | 
